The values below come from ChEMBL document CHEMBL3988442, “University of Dundee, Small-Polar-MMV Screening Library” (2021).

What all share (design): scale not given: direction of the effect not stated beside the values
The target in test [1] is Protein translocase subunit SecA (Escherichia coli (strain K12)) (UniProt P10408). Briefly: Assay to Identify E. coli SecA ATPase Inhibitors. The class given is functional. As to conditions: 30 µM.
Test [2] deals with T1, Ubiquitin-activating enzyme e1, putative (Leishmania donovani (strain BPK282A1)) (UniProt E9BSI1).
T1 sequence (whole entry): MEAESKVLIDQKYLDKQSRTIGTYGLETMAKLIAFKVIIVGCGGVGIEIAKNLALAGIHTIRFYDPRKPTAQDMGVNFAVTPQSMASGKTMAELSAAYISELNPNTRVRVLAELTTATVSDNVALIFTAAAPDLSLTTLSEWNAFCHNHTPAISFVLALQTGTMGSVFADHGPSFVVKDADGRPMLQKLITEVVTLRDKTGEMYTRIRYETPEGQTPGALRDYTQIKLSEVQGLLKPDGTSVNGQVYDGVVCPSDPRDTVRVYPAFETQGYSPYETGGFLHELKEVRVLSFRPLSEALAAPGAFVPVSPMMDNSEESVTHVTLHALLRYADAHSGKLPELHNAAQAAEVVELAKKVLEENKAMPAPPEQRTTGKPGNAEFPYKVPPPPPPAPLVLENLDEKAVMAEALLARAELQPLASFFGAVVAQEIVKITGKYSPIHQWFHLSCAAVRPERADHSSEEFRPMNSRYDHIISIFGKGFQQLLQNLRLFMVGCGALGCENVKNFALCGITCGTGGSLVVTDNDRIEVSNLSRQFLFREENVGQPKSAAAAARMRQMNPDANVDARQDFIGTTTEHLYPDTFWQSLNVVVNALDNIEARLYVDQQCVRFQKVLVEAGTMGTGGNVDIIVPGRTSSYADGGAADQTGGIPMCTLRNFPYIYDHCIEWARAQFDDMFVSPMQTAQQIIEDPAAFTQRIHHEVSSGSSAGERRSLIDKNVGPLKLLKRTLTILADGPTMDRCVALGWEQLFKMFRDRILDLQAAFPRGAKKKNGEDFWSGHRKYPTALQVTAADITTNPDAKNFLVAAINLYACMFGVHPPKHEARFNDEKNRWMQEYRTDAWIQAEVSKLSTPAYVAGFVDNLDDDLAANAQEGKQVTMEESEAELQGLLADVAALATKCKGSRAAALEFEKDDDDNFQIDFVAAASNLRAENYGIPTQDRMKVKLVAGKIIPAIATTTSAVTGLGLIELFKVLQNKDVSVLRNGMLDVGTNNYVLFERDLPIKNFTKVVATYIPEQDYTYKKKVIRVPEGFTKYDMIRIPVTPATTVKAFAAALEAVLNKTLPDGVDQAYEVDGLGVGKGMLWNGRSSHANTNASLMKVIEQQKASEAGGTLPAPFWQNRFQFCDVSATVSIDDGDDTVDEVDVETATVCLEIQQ
Briefly: Leishmania donovani Ubiquitin Activating Enzyme (LdE1). It is filed as functional. As to conditions: 30 µM.

Test [3] concerns the target AMP-activated protein kinase, AMPK (Homo sapiens) (UniProt P54646+O43741+P54619+Q9UGJ0+Q9Y478+Q13131+Q9UGI9). Briefly: AMP-dependent Kinase enzyme assay. An in vitro enzyme assay that detects ADP turnover that is directly proportional to AMPK activity. This uses naive AMPK that is activated during the assay with MK-8722. The class given is functional. The settings on record: 30 µM.

In test [4] the target is Sialic acid-binding Ig-like lectin 9 (Homo sapiens) (UniProt Q9Y336). Briefly: Hs-Siglec9 ALPHAscreen SOP 20170721. The settings on record: 10 µM.
Sialic acid-binding Ig-like lectin 9 (Homo sapiens), sequence (Q9Y336 whole entry): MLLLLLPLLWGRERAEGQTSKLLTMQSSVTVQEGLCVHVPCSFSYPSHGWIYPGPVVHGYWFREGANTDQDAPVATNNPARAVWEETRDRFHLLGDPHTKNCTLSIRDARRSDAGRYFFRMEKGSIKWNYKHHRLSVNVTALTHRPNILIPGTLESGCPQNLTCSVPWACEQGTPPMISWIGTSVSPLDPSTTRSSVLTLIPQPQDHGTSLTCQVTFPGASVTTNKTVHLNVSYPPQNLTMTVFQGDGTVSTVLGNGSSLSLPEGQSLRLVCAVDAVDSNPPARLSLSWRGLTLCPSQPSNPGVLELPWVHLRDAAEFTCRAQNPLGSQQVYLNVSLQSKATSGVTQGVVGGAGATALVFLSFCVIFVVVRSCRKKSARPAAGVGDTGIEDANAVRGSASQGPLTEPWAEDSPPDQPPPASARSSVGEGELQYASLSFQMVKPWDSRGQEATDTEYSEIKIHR
In another test the test system is Trypanosoma cruzi. The experiment in a line: Trypanosoma cruzi phosphomannomutase and mannose-1-phosphate guanylyltransferase assay. The settings on record: 10 µM. The class given is functional.
Test [5] has as its target T2, Arginase-2, mitochondrial (Homo sapiens) (UniProt P78540).
T2 sequence (whole entry): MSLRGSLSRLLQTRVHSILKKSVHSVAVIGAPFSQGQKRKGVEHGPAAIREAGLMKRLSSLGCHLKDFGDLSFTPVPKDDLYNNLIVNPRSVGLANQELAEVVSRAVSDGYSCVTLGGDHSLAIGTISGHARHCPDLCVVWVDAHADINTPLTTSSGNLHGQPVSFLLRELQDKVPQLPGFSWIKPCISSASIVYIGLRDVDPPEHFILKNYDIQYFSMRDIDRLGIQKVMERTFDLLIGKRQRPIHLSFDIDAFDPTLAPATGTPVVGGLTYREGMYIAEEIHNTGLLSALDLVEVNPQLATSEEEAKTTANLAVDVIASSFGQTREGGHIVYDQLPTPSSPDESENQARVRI
The experiment in a line: in vitro enzyme assay to detect the production of urea directly proportional to the activity of Arginase II. Further: in the data most compounds retested in dose-response had high values. The class given is functional. The settings on record: 33.3 µM.

Test [6] deals with T3, Proteasome subunit beta (Trypanosoma cruzi) (UniProt O96673).
T3 sequence (whole entry): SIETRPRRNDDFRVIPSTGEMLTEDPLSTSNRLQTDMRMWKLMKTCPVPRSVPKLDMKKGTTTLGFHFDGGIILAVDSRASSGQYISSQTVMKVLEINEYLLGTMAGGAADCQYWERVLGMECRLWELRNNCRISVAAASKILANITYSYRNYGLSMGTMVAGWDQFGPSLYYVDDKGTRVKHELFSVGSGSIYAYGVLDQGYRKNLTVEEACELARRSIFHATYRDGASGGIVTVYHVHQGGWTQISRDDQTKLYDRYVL
The experiment in a line: Trypanosoma cruzi proteasome chymotrypsin-like activity (TcProtChymo) assay. Further: in the data most compounds retested in dose-response had high values. It is filed as functional. As to conditions: 9.37 µM.

The species named for another test is Homo sapiens. The experiment in a line: To identify inhibition of the IFN signalling (Jak-Stat) pathway via expression of an eGFP reporter gene under the control of an IFN-stimulated response element (ISRE) containing MxA promoter. It is filed as functional. As to conditions: 30 µM. (A reporter such as luciferase makes a cellular process visible.)
The target of test [7] is T4, Tyrosyl-tRNA synthetase, putative (Trypanosoma cruzi (strain CL Brener)) (UniProt Q4DSP6).
T4 sequence (whole entry): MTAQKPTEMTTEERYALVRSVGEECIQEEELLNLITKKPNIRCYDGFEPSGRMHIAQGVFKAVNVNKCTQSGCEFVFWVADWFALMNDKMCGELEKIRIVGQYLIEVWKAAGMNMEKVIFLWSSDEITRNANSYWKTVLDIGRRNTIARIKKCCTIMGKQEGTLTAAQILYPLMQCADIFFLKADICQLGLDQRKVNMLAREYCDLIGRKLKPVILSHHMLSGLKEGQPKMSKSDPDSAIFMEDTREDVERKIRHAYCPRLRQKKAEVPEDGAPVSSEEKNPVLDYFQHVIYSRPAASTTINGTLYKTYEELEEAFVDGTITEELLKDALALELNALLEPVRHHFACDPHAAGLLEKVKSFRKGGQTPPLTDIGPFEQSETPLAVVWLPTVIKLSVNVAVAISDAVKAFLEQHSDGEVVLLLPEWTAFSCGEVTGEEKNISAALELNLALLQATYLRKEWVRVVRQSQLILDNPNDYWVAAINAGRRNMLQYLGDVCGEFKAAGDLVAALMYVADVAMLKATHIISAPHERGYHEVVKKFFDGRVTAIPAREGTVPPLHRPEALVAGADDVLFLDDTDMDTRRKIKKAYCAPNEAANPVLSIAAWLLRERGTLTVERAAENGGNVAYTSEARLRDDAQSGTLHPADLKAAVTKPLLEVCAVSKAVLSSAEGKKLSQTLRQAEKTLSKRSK
Briefly: Trypanosoma cruzi tyrosyl tRNA synthetase (TcYRS) _High Tyrosine SOP. Further: in the data most compounds retested in dose-response had high values. The class given is functional. The settings on record: 30 µM.

Test [8] addresses T4, Tyrosyl-tRNA synthetase, putative (Trypanosoma cruzi (strain CL Brener)). Briefly: Trypanosoma cruzi tyrosyl tRNA synthetase (TcYRS) SOP. It is filed as functional. The settings on record: 30 µM.
For test [9], the target named is Chromo domain-containing protein 1 (Saccharomyces cerevisiae (strain ATCC 204508 / S288c) (Baker's yeast)) (UniProt P32657). The experiment in a line: ScCHD-1 Enzyme Inhibition Assay. Further: in the data most compounds retested in dose-response had high values. The class given is functional. The settings on record: 30 µM.
Chromo domain-containing protein 1 (Saccharomyces cerevisiae (strain ATCC 204508 / S288c) (Baker's yeast)), sequence (P32657 whole entry, the tested form may be a part): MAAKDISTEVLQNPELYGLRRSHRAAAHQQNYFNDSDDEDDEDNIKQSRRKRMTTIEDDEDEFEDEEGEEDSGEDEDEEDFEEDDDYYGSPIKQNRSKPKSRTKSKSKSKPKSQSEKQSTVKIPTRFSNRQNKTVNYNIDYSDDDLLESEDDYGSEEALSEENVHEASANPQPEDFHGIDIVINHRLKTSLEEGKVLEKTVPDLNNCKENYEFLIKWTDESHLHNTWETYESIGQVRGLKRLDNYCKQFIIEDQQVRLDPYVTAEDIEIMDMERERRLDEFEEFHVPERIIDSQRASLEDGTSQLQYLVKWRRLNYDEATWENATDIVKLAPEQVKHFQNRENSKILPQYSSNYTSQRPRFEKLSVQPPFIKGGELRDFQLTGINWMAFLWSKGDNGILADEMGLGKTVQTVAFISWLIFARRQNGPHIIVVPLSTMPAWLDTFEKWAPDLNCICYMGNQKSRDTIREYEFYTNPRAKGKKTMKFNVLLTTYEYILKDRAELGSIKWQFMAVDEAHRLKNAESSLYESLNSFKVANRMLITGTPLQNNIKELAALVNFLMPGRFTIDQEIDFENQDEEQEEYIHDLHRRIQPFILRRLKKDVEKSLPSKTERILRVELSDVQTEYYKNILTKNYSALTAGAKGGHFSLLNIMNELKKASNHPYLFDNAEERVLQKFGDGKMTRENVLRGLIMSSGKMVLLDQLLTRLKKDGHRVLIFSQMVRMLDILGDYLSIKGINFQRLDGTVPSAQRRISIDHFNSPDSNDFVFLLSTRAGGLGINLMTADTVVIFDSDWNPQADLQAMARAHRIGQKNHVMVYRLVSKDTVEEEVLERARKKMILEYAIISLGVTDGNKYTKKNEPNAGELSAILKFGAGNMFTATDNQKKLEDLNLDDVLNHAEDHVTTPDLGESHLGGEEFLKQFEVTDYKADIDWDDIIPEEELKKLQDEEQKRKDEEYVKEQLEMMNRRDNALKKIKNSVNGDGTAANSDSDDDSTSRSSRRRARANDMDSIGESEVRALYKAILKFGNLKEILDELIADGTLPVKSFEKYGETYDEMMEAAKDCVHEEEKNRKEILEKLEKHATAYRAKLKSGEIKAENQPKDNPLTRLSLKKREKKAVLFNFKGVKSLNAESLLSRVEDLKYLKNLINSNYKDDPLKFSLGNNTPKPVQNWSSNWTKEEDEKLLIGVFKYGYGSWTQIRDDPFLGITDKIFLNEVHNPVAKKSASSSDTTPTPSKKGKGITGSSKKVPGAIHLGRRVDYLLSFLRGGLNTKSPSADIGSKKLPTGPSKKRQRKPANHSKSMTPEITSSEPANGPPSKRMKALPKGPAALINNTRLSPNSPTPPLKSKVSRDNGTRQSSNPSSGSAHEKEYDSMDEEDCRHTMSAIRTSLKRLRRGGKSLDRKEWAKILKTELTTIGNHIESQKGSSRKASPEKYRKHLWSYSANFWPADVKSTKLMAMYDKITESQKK

For some of these results: Potency and affinity values are given separately.

Protein translocase subunit SecA (Escherichia coli (strain K12)), sequence (P10408 whole entry): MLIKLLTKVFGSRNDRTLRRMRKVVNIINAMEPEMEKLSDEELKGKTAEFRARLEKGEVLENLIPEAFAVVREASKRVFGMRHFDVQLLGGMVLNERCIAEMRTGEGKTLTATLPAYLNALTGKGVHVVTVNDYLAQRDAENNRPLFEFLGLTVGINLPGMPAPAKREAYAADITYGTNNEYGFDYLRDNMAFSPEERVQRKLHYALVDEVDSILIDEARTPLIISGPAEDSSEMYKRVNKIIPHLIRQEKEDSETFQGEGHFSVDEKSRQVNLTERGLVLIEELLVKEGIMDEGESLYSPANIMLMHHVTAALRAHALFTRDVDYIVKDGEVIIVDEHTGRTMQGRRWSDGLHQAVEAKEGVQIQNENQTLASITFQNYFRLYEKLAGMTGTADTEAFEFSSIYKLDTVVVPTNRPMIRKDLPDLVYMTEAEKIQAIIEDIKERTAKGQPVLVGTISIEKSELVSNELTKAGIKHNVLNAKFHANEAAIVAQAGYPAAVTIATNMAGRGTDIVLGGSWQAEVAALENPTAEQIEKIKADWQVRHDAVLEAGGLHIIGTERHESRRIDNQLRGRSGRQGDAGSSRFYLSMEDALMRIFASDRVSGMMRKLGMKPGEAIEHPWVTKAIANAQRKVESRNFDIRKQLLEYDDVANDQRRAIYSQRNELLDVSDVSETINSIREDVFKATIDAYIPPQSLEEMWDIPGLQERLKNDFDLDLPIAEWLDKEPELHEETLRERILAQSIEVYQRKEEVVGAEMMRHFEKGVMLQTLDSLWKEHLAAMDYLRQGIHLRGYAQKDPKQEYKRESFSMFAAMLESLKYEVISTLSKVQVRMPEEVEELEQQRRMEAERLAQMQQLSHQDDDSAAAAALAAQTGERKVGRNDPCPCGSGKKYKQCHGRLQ

Turning to `CCN(CC1CCCO1)C(=O)Nc1ccc(F)cc1OC` (stereo unspecified), the Percent Effect in test [1] is -3.45%; in test [2] it was 17.7%; in [3], -6.96%; in test [4], 10.6%; in the test on Trypanosoma cruzi, 6.14%; in test [5], 3.8%. The Percent Effect was 4.5% in test [6]; -28.1% in the test filed under Homo sapiens; 4.43% in [7]; 16.5% in [8]; -7.51% in test [9].
Regarding `Oc1ccc(N2CCN(Cc3cc4c(cc3Br)OCCO4)CC2)cc1`, the Percent Effect in test [1] is -0.859%; in [2], -9.72%; in test [3] it was 44.8%; in test [4] it was 3.01%; with Trypanosoma cruzi it was -1.07%; in test [5], -2.21%. The Percent Effect is 13.2% in [6]; 27.4% in the test listed under Homo sapiens; 9.47% in test [7]; 10.3% in test [8]; -3.02% in test [9].
For the molecule `CC(NC(=O)NCCCNS(C)(=O)=O)c1ccncc1` (stereo unspecified), the Percent Effect in test [1] was -4.34%; in [2], 6.33%; in [3], 4.73%; in [4], 0.18%; in the test on Trypanosoma cruzi, -2.97%; in test [5], -1.5%. Moreover, the Percent Effect in test [6] is 8.4%; in the test listed under Homo sapiens it was -9.13%; in [7], 12.5%; in [8] it was 17.7%; in test [9], -4.71%.
Consider `CN(Cc1ccccc1)C1COC2(CCN(Cc3nccs3)CC2)C1` (stereo unspecified), for which the Percent Effect in test [1] was -6.64%; in test [2], 13.3%; in [3] it was -9.84%; in test [4] it was 1.43%; with Trypanosoma cruzi, 3.09%; in test [5] it was -51.1%. Besides, the Percent Effect was 4.79% in test [6]; -4.42% in the test listed under Homo sapiens; 4.17% in test [7]; 7.5% in test [8]; -9.89% in test [9].
Turning to `c1ncn(CC2CCCN(Cc3nc(C4CC4)no3)C2)n1` (stereo unspecified), the Percent Effect was -5.67% in [1]; 10.1% in [2]; -7.43% in test [3]; 8.58% in test [4]; 8.59% in the test on Trypanosoma cruzi; -4.56% in [5]. Further, the Percent Effect in [6] was -3.36%; in the test filed under Homo sapiens, -5.79%; in [7], 6.4%; in test [8] it was 13.9%; in test [9], -1.7%.
As to `c1cnn(CC2CN(CC3CCCC3)CCO2)c1` (stereo unspecified), the Percent Effect was -5.26% in [1]; 3.8% in test [2]; -0.822% in [3]; 1.53% in test [4]; 0.308% with Trypanosoma cruzi; 0.645% in test [5]. The Percent Effect in test [6] is 10.6%; in the test filed under Homo sapiens it was -2.54%; in [7] it was 5.21%; in [8], -15.2%; in test [9], -17.2%.
Consider `Nc1nc(C2CCN(C(=O)c3cscn3)CC2)cs1`, for which the Percent Effect in test [1] is -2.59%; in test [2], 10.7%; in [3], 8.2%; in test [4], -2.11%; with Trypanosoma cruzi, -3.15%; in [5], -3.03%. The Percent Effect in [6] is 3.96%; in the test filed under Homo sapiens, 18.2%; in test [7] it was 3.19%; in test [8], 11.5%; in [9] it was -5.08%.
Take `COc1ccc(NC(=O)CCC2CCCN(Cc3ncon3)C2)c(C)c1` (stereo unspecified): the Percent Effect in test [1] was -3.42%; in test [2], 2.67%; in test [3] it was -0.626%; in test [4], -0.0167%; in the test with Trypanosoma cruzi it was -5.36%; in test [5] it was -3.65%. The Percent Effect is 22% in test [6]; 22.2% in the test filed under Homo sapiens; 6.01% in [7]; 11.1% in test [8]; -6.4% in test [9].
Turning to `c1cnn(CCNCc2nnc(C3CC3)o2)c1`, the Percent Effect in test [1] is -2.66%; in [2], 27.9%; in test [3], -5.53%; in test [4], -12.3%; in the test on Trypanosoma cruzi, 1.42%; in [5] it was -2.66%. Further, the Percent Effect was 9.91% in test [6]; 11.1% in the test filed under Homo sapiens; 7.39% in test [7]; 24.1% in [8]; -13.5% in test [9].
Take `CCN1CCN(S(=O)(=O)c2ncn(C)c2Cl)CC1`: the Percent Effect in test [1] is -6.34%; in test [2], 6.94%; in [3], -0.0263%; in [4], 3.04%; in the test with Trypanosoma cruzi, -3.79%; in [5] it was 1.77%. Besides, the Percent Effect in [6] is 21.4%; in the test listed under Homo sapiens, 6.76%; in test [7], 1.05%; in [8], 10.3%; in test [9] it was -1.92%.
Take `CCN(CC)CCNC(=O)c1nn(CC)cc1Cl`: the Percent Effect in test [1] was 0.115%; in test [2], 20%; in test [3], -10.1%; in [4], -7.51%; in the test on Trypanosoma cruzi it was 2.55%; in test [5], -10.7%. Also, the Percent Effect was 9.43% in [6]; 29.3% in the test filed under Homo sapiens; 5.29% in [7]; 10.3% in test [8]; -9.1% in test [9].
